Screening data deposited in PubChem by National Center for Advancing Translational Sciences (NCATS).
An excerpt weighted towards active compounds, which were near 19% of everything screened.
HT1080NT lethal – kills 2HG-producing HT-1080-NT fibrosarcoma cells; AID 686970; hit rate 1.6% among 360,000; HT-1080-NT fibrosarcoma viability, CellTiter-Glo ATP luminescence, 48 h; Potency, µM (doses to about 46.1 µM), for the others: at the highest dose activity, negative = less viability, actives largely listed as cytotoxic;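 note: NT is the 2HG producing partner of a matched IDH1 knockdown line; potency is the fitted concentration of half-maximal effect; 0% = DMSO-treated cells and -100% = media-only wells without cells; nearly all actives have a fitted effect of over 55% in size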
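Fibrosarcoma NT cells, 750 per well in 5% FBS RPMI, were exposed to compound for 48 hours. Viability: CellTiter-Glo luminescence.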
DT40 TDP1 CPT – DT40-hTDP1 cell growth loss with CPT. chicken DT40 Tdp1-/-;hTDP1 cells + 20 nM CPT, ATP luminescence, 48 h. Potency, µM (titrated, usually from 46.2 µM), for the others: at the highest dose activity change, negative = growth inhibition, actives largely listed as inhibitors. hit rate 12% among 420,000; note: potency is the fitted concentration of half-maximal effect; nearly all actives have a fitted effect of over 55% in size
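Chicken DT40 Tdp1-/- cells stably complemented with human TDP1 were seeded at 400 cells/well in medium containing 20 nM camptothecin, exposed to pin-transferred compounds, and grown at 37 °C for at least 48 hr. Viability was read as ATP luminescence.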
HT1080 IDH1KD tx – HT-1080 IDH1 knockdown cell toxicity (counter line); HT-1080 IDH1 knockdown viability, ATP luminescence, 48 h; Potency, µM (series often up to 46.1 µM), for inactives: top-dose activity, negative = toxicity, hits mostly cytotoxic; hit rate 2% among 360,000; AID 686971;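 note: potency is the fitted concentration of half-maximal effect; 0% = DMSO wells and -100% = cell-free medium wells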
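After a 2 h attachment period, IDH1KD HT-1080 cells took pin-transferred compound for 48 h at 37 °C; ATP-based luminescence after 10 min room-temperature reagent incubation reported viability.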
ELG1 repair inh – inhibitors of ELG1-dependent DNA repair in HEK293T cells | HEK293T ELG1-luciferase reporter, luminescence, 16 h; DNA damage induced by 5-fluorouridine | Potency, µM (titrated, usually from 46.1 µM), without a hit: at the highest dose activity change, negative = inhibition, actives largely listed as inhibitors | hit rate 2.3% among 330,000 | AID 504467; note: potency is the fitted concentration of half-maximal effect; nearly all actives have a fitted effect of over 55% in size
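5-Fluorouridine DNA damage + compound/DMSO, 2,000 cells/well, 16 h, 37 °C/5% CO2. ONE-Glo, 30 min RT, luminescence. Readout = decrease in reporter signal.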
IL1B secr inh – blocks inflammasome-driven IL-1 beta release; activity change, % at 57.5 µM; hit rate 4.7% among 360,000; THP-1 LPS/ATP IL-1B secretion, AlphaLISA, 16 h; hits give low values; AID 743279; in the data active = activity change below about -50%; inconclusive = mostly about -30% to -49%
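Secreted IL-1B measured by AlphaLISA bead assay after 16 h compound exposure of THP-1 cells; compounds (final up to 57.5 uM) added 1 h before LPS (250 ng/mL) and ATP (1.25 mM) stimulation; lower signal means less secretion.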
DT40 TDP1 no CPT – qHTS for Inhibitors of human tyrosyl-DNA phosphodiesterase 1 (TDP1): qHTS in cells in absence of CPT; DT40 Tdp1-/- hTDP1 cells, no CPT, ATP luminescence, 48 h; Potency, µM (series often up to 46.2 µM), without a hit: top-dose activity change, negative = growth inhibition, actives largely listed as inhibitors; hit rate 15% among 420,000; note: potency is the fitted concentration of half-maximal effect; nearly all actives have a fitted effect of over 55% in size
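Readout: luminescence from CellTiter-Glo after 30 min in the dark at RT. Cells: DT40 Tdp1-/- with stable hTDP1, 400/well. Exposure: compounds alone, ≥48 hr, 37 °C.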
The depositor's hits bear a star; i = inactive; u = inconclusive; x = no result given; ! = not active in a repeat; [ ] = remark or other dose. Unless noted, calls come from the whole dose curve; as a rule, active = well fitted curve in the direction sought with a large enough effect; inconclusive = small, poorly fitted or top-dose-only effect, or another doubt; inactive = no such curve, though single readings can be large; an effect the other way counts as inactive or inconclusive. Unless noted, % is set by controls: 0 for no effect and ±100 for the full control effect.

SMILES	HT1080NT lethal	DT40 TDP1 CPT	HT1080 IDH1KD tx	ELG1 repair inh	IL1B secr inh	DT40 TDP1 no CPT
CCOC(=O)c1c(NC(=O)CCl)sc(CN(C)C)c1-c1ccccc1	u	4.11µM*	u	0.5%	-98.0*	9.2µM*
COc1ccc(NC(=O)N(C)C[C@H]2OCc3cn(nn3)CCCC(=O)N([C@@H](C)CO)C[C@@H]2C)cc1	8.2%	0.3%	9.6%	x	16.8	-8.5%
NCc1csc(Nc2cc(Oc3ccccc3)ncn2)n1	-3.1%	u	23.5%	x	12.1	u
CC(C)(CNC(=O)/C=C/c1ccc(F)cc1)CNC(=O)/C=C/c1ccc(F)cc1	u	u	u	23.1µM*	-87.6*	u
Cc1cc(Cl)c(OCCCNC2CCCC2)c(Br)c1	u	u	20.6µM*	-18.8%	-72.8*	u
Cc1ccc(NC(=O)CSc2nc(-c3ccco3)cc(C(F)(F)F)n2)cc1	x	2.06µM*	x	x	x	3.26µM*
OC(c1cc(F)cc(Cl)c1)c1ncc(-c2ccc(Cl)cc2)[nH]1 (stereo not drawn)	u	18.4µM*	u	x	-12.2	u
Nn1cnnc1N/N=C/c1cccc(Cl)c1Cl	u	-11.7%	18.4µM*	-20.7%	13.8	-25.1%
Cc1cccc(C)c1NC(=O)CN(CC(=O)O)CC(=O)O	x	-5.9%	x	x	x	-2.7%
O=C(NC(=S)Nc1cccc([N+](=O)[O-])c1)c1ccco1	-5.8%	2.8%	-3.3%	u	15.0	-12.9%
O=C(O)/C=C/C(=O)N1CCN(C(c2ccccc2)c2ccccc2)CC1	0.7%	-9.4%	6.2%	u	0.0	-10.8%
O=C1[C@H](Oc2ccccc2)[C@@H](c2ccccc2)N1c1ccncc1	-19.7%	u	u	10.5%	-104.2*	23.1µM*
CN1CCN(C(=O)CCCN2C(=O)/C(=C/c3ccc(Cl)cc3)SC2=S)CC1	0.6%[9.24 µM]	14.6µM*	-12.6%	18.3µM*	-3.6	11.6µM*
COc1cccc(Cn2c(=O)c(-c3cn(C)c4ccccc34)nc3cnc(N4CCOCC4)nc32)c1	x	-12.7%	x	x	x	-8.4%
N#Cc1cnn(-c2nc3sc4c(c3c(=O)[nH]2)CCCC4)c1N	-7.8%	20.6µM*	-15.5%	u	-14.2	14.6µM*
CCO[C@H]1OC(C(=O)NCc2ccccc2)=C[C@@H](C2CCCCC2)[C@@H]1CCCO	-1.7%	18.4µM*	-11.9%	-0.8%	-4.8	16.4µM*
O=C(CN1CCc2cc3c(cc2C1)OCCCO3)Nc1c(F)cccc1F	-7.4%	23.1µM*	-5.6%	-23.4%	-10.6	u
COc1cccc(N(C(=O)c2cnccn2)C(C(=O)NC2CCCCC2)c2ccc(Cl)cc2)c1 (stereo not drawn)	-26.1%	-18.0%	-27.2%	2.3%	-9.7	-21.2%
C/C(O)=C(/C#N)c1nc2ccccc2[nH]1	0.3%	u	-0.5%	-1.4%	-13.6	u
CCC1=Nc2cc(C(=O)NCCCN3CCOCC3)ccc2Sc2ccccc21	-26.1%	-17.3%	u	14.1%	4.1	-2.7%
COc1ccc(CC(=O)NCc2ccc3c(c2)cc(C)n3C)cc1OC	7.6%	-27.2%	-0.7%	u	-1.5	14.6µM*
COc1ccc(CCNC(=O)CC(c2ccccc2)c2cccc(C)c2O)cc1OC (stereo not drawn)	-21.9%	11.6µM*	-22.9%	u	-9.6	9.2µM*
COc1ccccc1N1CCN(C(=O)c2ccc(Cl)c(S(=O)(=O)NCc3ccco3)c2)CC1	8.91µM*	5.62µM*	7.08µM*	u	-6.1	5.01µM*
CC(C)CC(COCc1cccc(C(F)(F)F)c1)N1CCN(C(=O)c2cccc(C(F)(F)F)c2)CCC1=O (stereo not drawn)	-8.8%	16.4µM*	-5.8%	u	-66.7*	23.1µM*
Cc1cc(=O)oc2cc(NC(=O)C(C)Oc3ccc(F)cc3)ccc12 (stereo not drawn)	5.5%	10.8%	1.9%	-4.5%	-15.7	2.9%
SMILES	HT1080NT lethal	DT40 TDP1 CPT	HT1080 IDH1KD tx	ELG1 repair inh	IL1B secr inh	DT40 TDP1 no CPT
CCO[C@@H]1OC(C(=O)NCc2nc3ccccc3[nH]2)=C[C@H](c2ccccc2)[C@H]1CCCO	-3.1%	u	-0.3%	u	-8.0	u
CC1(C(=O)NS(=O)(=O)c2ccc(F)cc2F)CCN1C(=O)C1CCCCC1 (stereo not drawn)	21.1%	11.6%	4.9%	x	10.3	-1.8%
CC1(C)Cc2c(cnn2-c2ccc(F)cc2)C(NC(=O)CN2CCCC2=O)C1 (stereo not drawn)	-0.1%	8.9%	7.8%	0.0%	0.0	6.3%
COc1ccc(C(=O)CSc2nnc(NC(=O)C3CC(=O)N(c4ccccc4)C3)s2)cc1 (stereo not drawn)	12.3%	-18.4%	5.2%	-8.1%	10.4	u
CN1CCC(=C2c3ccccc3C=Cc3ccccc32)CC1	u	29.9µM*!	11.2%	0.8%	u	26.6µM*!
COc1ncc2nc(-c3cc(F)cc(F)c3)c(=O)n(-c3ccccc3)c2n1	x	-1.1%	x	x	x	-31.0%
O=C(CSc1ccc([N+](=O)[O-])cc1)NNC(=O)c1ccccc1F	17.7%	-15.8%	0.0%	11.5%	-5.1	-27.9%
Cc1ccc(NS(=O)(=O)c2ccc(C(=O)N3CCCCCCC3)cc2)cc1	-8.6%	23.1µM*	-21.5%	-0.5%	-2.9	u
COc1ccc(NC(=O)c2cccnc2Nc2ccc(OC)cc2)cc1	-19.0%	16.4µM*	-26.3%	u	-23.1	u
O=C(CSc1nc2c(c(C(F)(F)F)n1)CCc1ccccc1-2)NCc1ccccc1	7.2%	u	2.7%	u	32.4	25.9µM*
CC(NCCC(Cc1ccccc1)c1ccco1)c1ccccc1 (stereo not drawn)	-14.0%	u	-23.8%	4.7%	-59.2*	u
CCN1CCn2c3c(c4cc(C)ccc42)CCCC31 (stereo not drawn)	1.9%	u	-3.3%	8.8%	-6.2	23.1µM*
CCC(=O)Nc1ccc(NC(=O)c2cc3ccccc3o2)c(OC)c1	-4.1%	u	-1.9%	u	27.8	10.3µM*
CCCC(=O)N1CCC1(C)C(=O)Nc1ccc2c(c1)OCCO2 (stereo not drawn)	14.6%	-5.1%	4.1%	x	18.7	-23.6%
COc1ccc2cc3[n+](cc2c1OC)CCc1cc2c(cc1-3)OCO2	u	3.66µM*	u	u	u	2.31µM*
CCOC(=O)c1ccc(NC(=O)Nc2ccc(S(N)(=O)=O)cc2)cc1	0.7%	-4.2%	2.0%	-0.5%	0.0	-2.2%
Cc1cc2cc(CCNC(=O)c3cccs3)c(=O)[nH]c2cc1C	-1.7%	u	-15.1%	u	u	u
O=C(NNS(=O)(=O)c1ccc(F)cc1F)c1csc(-c2cccnc2)n1	3.3%	-3.0%	15.7%	-2.2%	-19.1	-5.3%
CC(C)CCn1c(CN2CCN(c3cccc(Cl)c3)CC2)nc2c1c(=O)n(C)c(=O)n2C	18.2%	u	1.6%	u	43.8	23.1µM*
